# Reference: ChEMBL document CHEMBL1961873, “Compounds: GSK PKIS; Assays: Nanosyn kinase panel” (2012)
# Experiments:
# [1] = molecular target: Sphingosine kinase 1 (Homo sapiens) (UniProt Q9NYA1); conditions: at 1 µM;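 further: mean SPHK1 inhibition value reported from the GSK PKIS kinase panel screen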
# [2] = molecular target: T1, Sphingosine kinase 2 (Homo sapiens) (UniProt Q9NRA0); conditions: at 0.1 µM
# T1 sequence (whole entry): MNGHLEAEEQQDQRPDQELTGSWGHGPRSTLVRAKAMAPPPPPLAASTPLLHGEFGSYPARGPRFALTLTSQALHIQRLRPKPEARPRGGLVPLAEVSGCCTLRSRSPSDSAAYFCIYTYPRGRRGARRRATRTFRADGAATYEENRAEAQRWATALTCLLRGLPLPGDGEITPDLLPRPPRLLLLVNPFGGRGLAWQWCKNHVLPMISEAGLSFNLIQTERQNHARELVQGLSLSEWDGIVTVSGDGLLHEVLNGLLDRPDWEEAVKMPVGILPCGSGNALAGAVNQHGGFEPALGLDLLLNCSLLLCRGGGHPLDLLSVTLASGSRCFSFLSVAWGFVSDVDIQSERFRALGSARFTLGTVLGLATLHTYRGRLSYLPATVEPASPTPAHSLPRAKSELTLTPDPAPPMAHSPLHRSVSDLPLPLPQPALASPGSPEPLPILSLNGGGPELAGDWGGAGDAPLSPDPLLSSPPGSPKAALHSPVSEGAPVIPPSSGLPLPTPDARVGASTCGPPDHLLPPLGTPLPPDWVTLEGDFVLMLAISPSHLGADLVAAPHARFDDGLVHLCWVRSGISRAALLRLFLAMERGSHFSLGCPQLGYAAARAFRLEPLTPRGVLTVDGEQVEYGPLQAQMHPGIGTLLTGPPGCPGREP
# [3] = molecular target: T1, Sphingosine kinase 2 (Homo sapiens); conditions: at 1 µM
# [4] = molecular target: Casein kinase II subunit alpha (Homo sapiens) (UniProt P68400); conditions: at 0.1 µM
# Sequence of Casein kinase II subunit alpha (Homo sapiens) (P68400 whole entry, looked up): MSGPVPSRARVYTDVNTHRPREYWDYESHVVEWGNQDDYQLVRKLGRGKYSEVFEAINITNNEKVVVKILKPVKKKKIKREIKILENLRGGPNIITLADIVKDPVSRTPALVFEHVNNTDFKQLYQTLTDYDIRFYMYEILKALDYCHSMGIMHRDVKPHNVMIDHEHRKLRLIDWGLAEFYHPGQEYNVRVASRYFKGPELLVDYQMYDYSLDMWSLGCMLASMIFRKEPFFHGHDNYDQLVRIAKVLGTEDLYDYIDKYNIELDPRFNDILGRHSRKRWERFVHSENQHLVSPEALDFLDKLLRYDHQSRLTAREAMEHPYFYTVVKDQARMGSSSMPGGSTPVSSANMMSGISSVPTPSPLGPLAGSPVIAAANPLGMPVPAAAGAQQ
# [5] = molecular target: Casein kinase II subunit alpha (Homo sapiens) (UniProt P68400); conditions: at 1 µM
# [6] = molecular target: T2, Inhibitor of nuclear factor kappa-B kinase subunit alpha (Homo sapiens) (UniProt O15111); conditions: at 0.1 µM
# T2 sequence (whole entry): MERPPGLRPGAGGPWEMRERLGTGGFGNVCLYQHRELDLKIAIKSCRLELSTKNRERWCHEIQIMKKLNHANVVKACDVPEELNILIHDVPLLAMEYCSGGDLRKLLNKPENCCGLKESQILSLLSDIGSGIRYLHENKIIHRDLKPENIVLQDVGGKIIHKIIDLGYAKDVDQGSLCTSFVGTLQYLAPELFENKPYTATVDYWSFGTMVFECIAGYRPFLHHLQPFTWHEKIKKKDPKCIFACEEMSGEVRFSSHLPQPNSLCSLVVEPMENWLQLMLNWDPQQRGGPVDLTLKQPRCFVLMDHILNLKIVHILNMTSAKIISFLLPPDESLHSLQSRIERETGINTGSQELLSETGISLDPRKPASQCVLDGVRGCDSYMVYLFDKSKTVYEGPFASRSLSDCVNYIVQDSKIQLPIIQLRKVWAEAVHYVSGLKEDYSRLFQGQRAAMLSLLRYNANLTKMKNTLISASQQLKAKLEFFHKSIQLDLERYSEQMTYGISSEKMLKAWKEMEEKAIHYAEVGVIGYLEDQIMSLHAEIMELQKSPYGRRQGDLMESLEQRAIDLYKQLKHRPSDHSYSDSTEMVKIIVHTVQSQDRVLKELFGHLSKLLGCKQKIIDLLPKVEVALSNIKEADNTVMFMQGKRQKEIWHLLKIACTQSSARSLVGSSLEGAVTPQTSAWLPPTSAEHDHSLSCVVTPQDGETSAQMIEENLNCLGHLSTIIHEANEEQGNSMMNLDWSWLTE
# [7] = molecular target: T2, Inhibitor of nuclear factor kappa-B kinase subunit alpha (Homo sapiens); conditions: at 1 µM
# [8] = molecular target: T3, Inhibitor of nuclear factor kappa-B kinase subunit beta (Homo sapiens) (UniProt O14920); conditions: at 0.1 µM
# T3 sequence (whole entry): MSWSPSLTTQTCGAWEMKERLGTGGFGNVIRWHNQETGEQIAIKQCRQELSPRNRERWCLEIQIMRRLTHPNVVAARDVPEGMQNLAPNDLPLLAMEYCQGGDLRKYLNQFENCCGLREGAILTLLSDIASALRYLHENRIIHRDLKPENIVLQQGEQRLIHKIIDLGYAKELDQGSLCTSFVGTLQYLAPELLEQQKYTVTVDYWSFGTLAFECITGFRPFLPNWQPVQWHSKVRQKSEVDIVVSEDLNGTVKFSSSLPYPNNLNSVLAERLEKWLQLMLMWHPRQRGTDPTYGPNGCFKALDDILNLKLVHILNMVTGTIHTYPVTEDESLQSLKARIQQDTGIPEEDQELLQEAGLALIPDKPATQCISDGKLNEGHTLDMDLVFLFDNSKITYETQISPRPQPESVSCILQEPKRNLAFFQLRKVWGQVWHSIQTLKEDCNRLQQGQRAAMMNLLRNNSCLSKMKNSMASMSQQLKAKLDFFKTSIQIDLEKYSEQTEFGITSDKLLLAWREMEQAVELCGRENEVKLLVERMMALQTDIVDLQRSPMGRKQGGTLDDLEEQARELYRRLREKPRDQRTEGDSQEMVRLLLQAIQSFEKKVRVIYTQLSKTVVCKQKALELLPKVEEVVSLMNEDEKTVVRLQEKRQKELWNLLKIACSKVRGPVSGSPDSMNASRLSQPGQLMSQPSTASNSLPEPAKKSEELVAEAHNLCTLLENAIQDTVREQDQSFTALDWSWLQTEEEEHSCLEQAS
# [9] = molecular target: T3, Inhibitor of nuclear factor kappa-B kinase subunit beta (Homo sapiens); conditions: at 1 µM
# [10] = molecular target: T4, Inhibitor of nuclear factor kappa-B kinase subunit epsilon (Homo sapiens) (UniProt Q14164); conditions: at 0.1 µM
# T4 sequence (whole entry): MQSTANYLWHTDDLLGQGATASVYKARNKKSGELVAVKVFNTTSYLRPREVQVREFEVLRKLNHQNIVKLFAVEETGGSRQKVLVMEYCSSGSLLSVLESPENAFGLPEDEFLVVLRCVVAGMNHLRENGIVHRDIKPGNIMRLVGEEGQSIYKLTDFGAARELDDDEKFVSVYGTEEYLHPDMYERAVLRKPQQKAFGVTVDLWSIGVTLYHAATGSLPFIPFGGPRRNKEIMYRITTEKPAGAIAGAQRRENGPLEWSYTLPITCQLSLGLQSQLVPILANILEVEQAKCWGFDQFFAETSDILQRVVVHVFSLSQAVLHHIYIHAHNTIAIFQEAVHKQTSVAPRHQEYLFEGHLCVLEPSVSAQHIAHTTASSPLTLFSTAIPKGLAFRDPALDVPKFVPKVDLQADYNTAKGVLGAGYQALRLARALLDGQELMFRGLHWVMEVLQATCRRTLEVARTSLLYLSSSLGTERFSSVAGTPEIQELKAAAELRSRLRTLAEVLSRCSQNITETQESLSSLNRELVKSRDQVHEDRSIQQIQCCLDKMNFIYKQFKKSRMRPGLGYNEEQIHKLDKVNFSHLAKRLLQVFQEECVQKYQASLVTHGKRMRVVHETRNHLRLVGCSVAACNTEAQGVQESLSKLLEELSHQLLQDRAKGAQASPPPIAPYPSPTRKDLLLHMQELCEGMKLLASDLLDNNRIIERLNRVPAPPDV
# [11] = molecular target: T4, Inhibitor of nuclear factor kappa-B kinase subunit epsilon (Homo sapiens); conditions: at 1 µM
# [12] = molecular target: T5, Serine/threonine-protein kinase Nek1 (Homo sapiens) (UniProt Q96PY6); conditions: at 0.1 µM
# T5 sequence (whole entry): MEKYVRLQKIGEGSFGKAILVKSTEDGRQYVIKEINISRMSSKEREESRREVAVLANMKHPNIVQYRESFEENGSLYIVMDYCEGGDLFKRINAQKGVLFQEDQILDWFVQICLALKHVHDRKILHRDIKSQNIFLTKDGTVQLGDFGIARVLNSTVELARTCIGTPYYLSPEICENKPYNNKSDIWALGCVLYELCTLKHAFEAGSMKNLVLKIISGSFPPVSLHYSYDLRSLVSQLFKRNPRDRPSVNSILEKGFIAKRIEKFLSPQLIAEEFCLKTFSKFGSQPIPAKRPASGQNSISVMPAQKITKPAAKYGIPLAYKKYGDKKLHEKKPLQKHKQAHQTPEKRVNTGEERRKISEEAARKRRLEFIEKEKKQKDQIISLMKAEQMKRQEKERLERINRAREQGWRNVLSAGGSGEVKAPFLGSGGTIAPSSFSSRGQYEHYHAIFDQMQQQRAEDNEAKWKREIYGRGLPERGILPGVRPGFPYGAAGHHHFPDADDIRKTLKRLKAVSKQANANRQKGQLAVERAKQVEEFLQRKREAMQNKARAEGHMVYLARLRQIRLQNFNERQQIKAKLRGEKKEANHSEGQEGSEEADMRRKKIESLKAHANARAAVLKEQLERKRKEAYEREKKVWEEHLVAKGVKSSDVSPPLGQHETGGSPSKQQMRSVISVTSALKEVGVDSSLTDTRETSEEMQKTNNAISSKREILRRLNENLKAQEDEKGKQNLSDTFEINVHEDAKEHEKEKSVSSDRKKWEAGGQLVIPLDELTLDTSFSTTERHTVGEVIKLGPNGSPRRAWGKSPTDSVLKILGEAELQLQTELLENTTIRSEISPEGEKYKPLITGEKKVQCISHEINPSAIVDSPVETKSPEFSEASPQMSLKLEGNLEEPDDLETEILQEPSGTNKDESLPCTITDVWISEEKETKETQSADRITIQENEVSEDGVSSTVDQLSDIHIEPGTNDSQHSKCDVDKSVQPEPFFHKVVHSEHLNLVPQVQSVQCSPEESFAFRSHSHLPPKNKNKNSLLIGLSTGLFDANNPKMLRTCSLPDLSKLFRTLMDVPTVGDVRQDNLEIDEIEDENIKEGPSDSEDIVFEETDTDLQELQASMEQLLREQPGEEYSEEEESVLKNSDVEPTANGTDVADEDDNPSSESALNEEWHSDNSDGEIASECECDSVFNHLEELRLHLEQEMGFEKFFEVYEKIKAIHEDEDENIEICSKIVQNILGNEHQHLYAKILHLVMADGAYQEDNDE
# [13] = molecular target: T5, Serine/threonine-protein kinase Nek1 (Homo sapiens); conditions: at 1 µM
# [14] = molecular target: T6, Serine/threonine-protein kinase Nek2 (Homo sapiens) (UniProt P51955); conditions: at 0.1 µM
# T6 sequence (whole entry): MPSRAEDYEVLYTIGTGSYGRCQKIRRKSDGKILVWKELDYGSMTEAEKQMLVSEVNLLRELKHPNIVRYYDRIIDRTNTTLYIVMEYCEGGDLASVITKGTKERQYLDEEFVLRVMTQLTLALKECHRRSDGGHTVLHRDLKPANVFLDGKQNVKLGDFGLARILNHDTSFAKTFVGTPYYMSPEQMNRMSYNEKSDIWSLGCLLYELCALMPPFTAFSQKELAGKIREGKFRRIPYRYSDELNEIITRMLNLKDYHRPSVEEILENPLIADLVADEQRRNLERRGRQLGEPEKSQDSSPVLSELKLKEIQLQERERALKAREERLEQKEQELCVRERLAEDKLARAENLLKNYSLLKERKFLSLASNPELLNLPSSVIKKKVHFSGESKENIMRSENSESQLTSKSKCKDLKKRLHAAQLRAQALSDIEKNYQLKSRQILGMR
# [15] = molecular target: T6, Serine/threonine-protein kinase Nek2 (Homo sapiens); conditions: at 1 µM
# [16] = molecular target: Serine/threonine-protein kinase Nek6 (Homo sapiens) (UniProt Q9HC98); conditions: at 0.1 µM
# Sequence of Serine/threonine-protein kinase Nek6 (Homo sapiens) (Q9HC98 whole entry): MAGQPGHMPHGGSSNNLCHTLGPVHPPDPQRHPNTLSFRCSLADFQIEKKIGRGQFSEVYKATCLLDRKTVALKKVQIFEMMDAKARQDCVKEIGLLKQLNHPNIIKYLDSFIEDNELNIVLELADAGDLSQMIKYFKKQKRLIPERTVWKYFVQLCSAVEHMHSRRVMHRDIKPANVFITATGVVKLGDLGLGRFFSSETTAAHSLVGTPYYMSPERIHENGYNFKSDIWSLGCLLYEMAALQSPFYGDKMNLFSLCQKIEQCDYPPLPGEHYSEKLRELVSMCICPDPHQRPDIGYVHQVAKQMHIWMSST
# [17] = molecular target: Serine/threonine-protein kinase Nek6 (Homo sapiens) (UniProt Q9HC98); conditions: at 1 µM
# [18] = molecular target: Serine/threonine-protein kinase Nek7 (Homo sapiens) (UniProt Q8TDX7); conditions: at 0.1 µM
# Sequence of Serine/threonine-protein kinase Nek7 (Homo sapiens) (Q8TDX7 whole entry, looked up): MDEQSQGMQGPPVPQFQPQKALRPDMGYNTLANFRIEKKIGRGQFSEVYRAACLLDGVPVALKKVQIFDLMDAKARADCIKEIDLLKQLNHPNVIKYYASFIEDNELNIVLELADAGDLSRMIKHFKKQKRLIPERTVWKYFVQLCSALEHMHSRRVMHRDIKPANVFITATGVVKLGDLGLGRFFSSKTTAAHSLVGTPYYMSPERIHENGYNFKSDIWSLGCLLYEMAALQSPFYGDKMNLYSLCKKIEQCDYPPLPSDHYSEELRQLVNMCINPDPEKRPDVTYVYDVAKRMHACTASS
# [19] = molecular target: Serine/threonine-protein kinase Nek7 (Homo sapiens) (UniProt Q8TDX7); conditions: at 1 µM
# [20] = molecular target: T7, Serine/threonine-protein kinase Nek9 (Homo sapiens) (UniProt Q8TD19); conditions: at 0.1 µM;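 further: reported value is the mean percent inhibition of NEK9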
# T7 sequence (whole entry): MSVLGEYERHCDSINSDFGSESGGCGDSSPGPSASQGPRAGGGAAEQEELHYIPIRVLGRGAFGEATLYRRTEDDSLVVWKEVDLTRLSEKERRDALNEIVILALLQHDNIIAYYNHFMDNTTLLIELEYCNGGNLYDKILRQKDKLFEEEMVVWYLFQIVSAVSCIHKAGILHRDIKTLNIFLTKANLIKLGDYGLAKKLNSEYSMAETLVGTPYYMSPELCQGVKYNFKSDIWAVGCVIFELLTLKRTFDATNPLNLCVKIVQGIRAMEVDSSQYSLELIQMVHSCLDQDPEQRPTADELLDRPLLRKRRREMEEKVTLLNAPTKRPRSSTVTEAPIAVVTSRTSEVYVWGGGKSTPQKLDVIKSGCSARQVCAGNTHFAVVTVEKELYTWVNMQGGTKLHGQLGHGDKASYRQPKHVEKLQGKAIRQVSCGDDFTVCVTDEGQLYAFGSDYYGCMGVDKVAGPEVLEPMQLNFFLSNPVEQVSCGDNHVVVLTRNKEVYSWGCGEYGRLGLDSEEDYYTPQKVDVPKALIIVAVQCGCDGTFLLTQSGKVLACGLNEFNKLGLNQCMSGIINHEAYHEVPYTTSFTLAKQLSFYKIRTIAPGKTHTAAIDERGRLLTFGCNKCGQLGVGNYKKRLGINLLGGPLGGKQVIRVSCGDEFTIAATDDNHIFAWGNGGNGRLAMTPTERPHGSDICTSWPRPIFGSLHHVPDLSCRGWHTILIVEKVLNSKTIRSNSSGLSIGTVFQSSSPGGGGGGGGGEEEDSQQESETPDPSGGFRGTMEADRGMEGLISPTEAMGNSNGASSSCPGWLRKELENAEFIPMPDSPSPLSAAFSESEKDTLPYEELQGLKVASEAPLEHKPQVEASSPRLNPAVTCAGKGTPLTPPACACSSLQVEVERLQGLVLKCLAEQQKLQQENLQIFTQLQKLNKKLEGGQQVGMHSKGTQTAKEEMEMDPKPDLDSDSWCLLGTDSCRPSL
# Sequence of Sphingosine kinase 1 (Homo sapiens) (Q9NYA1 whole entry): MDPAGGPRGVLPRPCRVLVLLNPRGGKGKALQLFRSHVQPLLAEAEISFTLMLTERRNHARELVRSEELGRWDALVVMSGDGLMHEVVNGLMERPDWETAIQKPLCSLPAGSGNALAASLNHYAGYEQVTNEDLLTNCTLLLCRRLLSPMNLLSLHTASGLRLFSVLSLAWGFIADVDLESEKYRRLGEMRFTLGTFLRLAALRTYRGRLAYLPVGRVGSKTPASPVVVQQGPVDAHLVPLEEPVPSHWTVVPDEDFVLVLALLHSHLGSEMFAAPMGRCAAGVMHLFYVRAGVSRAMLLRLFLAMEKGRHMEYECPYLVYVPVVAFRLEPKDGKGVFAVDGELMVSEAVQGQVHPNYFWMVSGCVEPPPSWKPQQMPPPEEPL
smiles,measurement,setting,value
CC1=C(C(=O)Nc2ccc3[nH]ncc3c2)C(c2ccc3ccccc3c2)CC(=O)N1 (stereo not given),inhibition,[1],0%
same,inhibition,[2],0.52%
same,inhibition,[3],0.65%
same,inhibition,[4],3.48%
same,inhibition,[5],6.51%
same,inhibition,[6],-1.96%
same,inhibition,[7],1.55%
same,inhibition,[8],1.45%
same,inhibition,[9],0.58%
same,inhibition,[10],3.14%
same,inhibition,[11],3.81%
same,inhibition,[12],1.66%
same,inhibition,[13],2.46%
same,inhibition,[14],2.88%
same,inhibition,[15],2.9%
same,inhibition,[16],-0.05%
same,inhibition,[17],2.48%
same,inhibition,[18],0.42%
same,inhibition,[19],1.79%
same,inhibition,[20],3.14%
